Data: the supplement of paper PMC3334620
Over roughly 33,000 sequences, “E-score (-0.5 to 0.5)” has its median near -0.0059; the highest 2% begin near 0.26. For the sample, the highest values were picked, then their nearest neighbours and some sequences at random.

The sequences below were run against T1, Cin5 (UniProt P40917) (assay: PBM E-score (8-mer binding enrichment) (E-score (-0.5 to 0.5)); higher = stronger / more preferred TF binding). Conditions: protein concentration: 100 nM; construct: GST-full length.
T1 sequence: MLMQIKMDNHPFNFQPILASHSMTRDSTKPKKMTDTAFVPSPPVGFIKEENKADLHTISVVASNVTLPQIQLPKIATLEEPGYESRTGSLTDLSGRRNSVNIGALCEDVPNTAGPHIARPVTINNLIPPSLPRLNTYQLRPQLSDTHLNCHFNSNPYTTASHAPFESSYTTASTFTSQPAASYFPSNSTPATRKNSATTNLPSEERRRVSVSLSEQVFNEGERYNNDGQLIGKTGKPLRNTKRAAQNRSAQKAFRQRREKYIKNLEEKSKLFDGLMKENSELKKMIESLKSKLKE
Summary of the method: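 Universal all-10-mer Agilent arrays, fresh or stripped once, were converted to double-stranded form by primer extension. GST-tagged yeast transcription factors from PURExpress in vitro transcription/translation, full-length or DNA-binding domain only, were applied at about 100-200 nM and detected with fluorescent anti-GST. After masliner normalisation, the Universal PBM Analysis Suite scored each ungapped eight-base word together with its reverse complement by E-score.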

| Sequence | PBM E-score |
| --- | --- |
| TAAAATTA | 0.178 |
| GATTATGA | 0.291 |
| AATTCGCT | 0.325 |
| ATGGACGC | -0.0507 |
| ACTACATA | 0.207 |
| CTACACAG | -0.0209 |
| ACTTTTCT | 0.0353 |
| GTGATGAA | 0.0186 |
| CCCCATCC | 0.00185 |
| GTAAGCAA | 0.419 |
| ACGTAAAG | 0.191 |
| ACCATTGG | 0.0343 |
| CTTGAATA | 0.0347 |
| GGTAAGCA | 0.318 |
| GTTATAAA | 0.198 |
| ATAACGTA | 0.313 |
| CATGCTTC | 0.0417 |
| AGCTTCCT | 0.00798 |
| GATTACGA | 0.434 |
| ATATCCCC | 0.0837 |
| CGGCAGTC | 0.0575 |
| GTATAACA | 0.126 |
| AGGATATA | 0.152 |
| AGTCGGCA | -0.0519 |
| CATAGCAA | 0.111 |

| Sequence | PBM E-score |
| --- | --- |
| GTCACAAA | -0.0564 |
| CGATATTC | 0.0444 |
| CATGATAG | 0.0148 |
| CAACATAG | 0.0889 |
| AAACCTGT | 0.0662 |
| CACGTAAA | -0.0217 |
| ATGAATGA | 0.143 |
| CAGGAGCG | -0.0881 |
| ACCGGGAC | -0.0537 |
| ACAGACAA | 0.28 |
| CGGGAACG | -0.00694 |
| AGGTGGTA | 0.0927 |
| ACTAATAG | 0.277 |
| GTAACCCA | 0.234 |
| TTTATAAA | 0.259 |
| TCATATAA | 0.197 |
| AAAGGCGG | -0.104 |
| ATAAGCCA | 0.11 |
| ACAAGCAA | 0.122 |
| GAATACTA | 0.267 |
| AACGATAG | 0.0137 |
| GCACGTAA | -0.00694 |
| AGCGTAAT | 0.13 |
| AATTCTCA | 0.0439 |
| AAATGTAC | 0.19 |

| Sequence | PBM E-score |
| --- | --- |
| CTACTACA | 0.173 |
| TAATATCA | 0.26 |
| AACGTCGG | -0.0613 |
| AGATGATA | 0.212 |
| AACTTTTC | 0.0286 |
| ATACTAAG | 0.012 |
| AGATGGAA | 0.167 |
| ATAGTAGA | 0.139 |
| GACCCATA | 0.222 |
| CCGACCGG | -0.211 |
| GGACTAAC | -0.232 |
| GTAATCAA | 0.392 |
| AAGACCCG | -0.133 |
| AAGGAAAT | 0.0752 |
| ACTATTCC | 0.0567 |
| GAGTATCA | -0.0396 |
| CATTATGA | 0.13 |
| GTCGCGAA | -0.0343 |
| CCGTCATC | -0.075 |
| TAAGCTTA | 0.372 |
| ATAGAATG | 0.209 |
| ATAATTAT | 0.341 |
| AAATGATT | 0.294 |
| GGATGGCC | -0.296 |
| CATTATCC | 0.276 |

| Sequence | PBM E-score |
| --- | --- |
| GTATCACA | 0.154 |
| CGTGATTA | 0.273 |
| GTCATATA | 0.168 |
| AATTTAGT | 0.284 |
| CCTTGTTA | -0.0571 |
| TAAAAACA | 0.174 |
| CGCCATCA | -0.202 |
| ATATTGAG | 0.266 |
| TATATAAA | 0.283 |
| CGTGAAAG | -0.0748 |
| GTATCAGA | -0.0398 |
| CGGAGACC | -0.167 |
| CTTACCTA | 0.32 |
| AACCCTGA | 0.131 |
| GAACGGAA | 0.176 |
| CAAGCTTA | 0.184 |
| CCTTTAAG | -0.107 |
| ATTATACC | 0.187 |
| CTGCTGTC | -0.0623 |
| CGCATCGC | -0.195 |
| ATAATACA | 0.35 |
| AGGTGAAT | 0.099 |
| CAATATAC | 0.181 |
| AGATATGG | 0.26 |
| GTTCGACA | 0.0859 |

| Sequence | PBM E-score |
| --- | --- |
| GATTACGC | 0.301 |
| ACCTAATC | 0.311 |
| ATTAATAC | 0.27 |
| CGCGTATC | 0.06 |
| GTAAGCCA | 0.264 |
| CTGTAAGA | -0.00022 |
| AACGTACT | 0.105 |
| CCCTGCAA | -0.132 |
| AATTCGCC | 0.154 |
| ATCGACAT | 0.0947 |
| ACCATTCA | 0.0437 |
| ATCACATG | 0.00787 |
| CCATAAAC | -0.114 |
| GAATGATC | -0.046 |
| CTGACCGC | -0.068 |
| CCATCACG | -0.0302 |
| CAACACTC | 0.105 |
| AATATTAT | 0.343 |
| CAATAACA | 0.193 |
| ATTACACG | 0.0848 |
| ACATAAAC | 0.263 |
| GTTTTATA | 0.148 |
| AAGAGCCG | -0.187 |
| CCGGCGTC | -0.0574 |
| GCCTCAAA | 0.0112 |

| Sequence | PBM E-score |
| --- | --- |
| CTACTCAG | -0.0922 |
| AGAATGAC | 0.0989 |
| GATCTGGA | -0.125 |
| ATTTTTCC | -0.0233 |
| CGAATGAC | 0.275 |
| AGAGACTC | -0.0094 |
| ACATAGAG | -0.0918 |
| ACGGCGTC | -0.0496 |
| CGGAAATC | 0.137 |
| ATGTCATA | 0.299 |
| CGCGGTAC | -0.0212 |
| ATAATTTC | 0.136 |
| CATCCCTA | 0.122 |
| CTAGTCAG | -0.0157 |
| ATACGTAC | -0.0222 |
| GCGTAACC | 0.0286 |
| GAGTATTA | 0.178 |
| TCGTAAGA | -0.00999 |
| ACCTTACA | -0.0412 |
| CTCTACAC | -0.0485 |
| CGCATGAA | 0.116 |
| TACCTTCA | -0.0369 |
| TGACTTAA | 0.268 |
| TCTAAACA | -0.115 |
| AGGCTTAT | 0.152 |

| Sequence | PBM E-score |
| --- | --- |
| ACGGAGAG | 0.00731 |
| CGTCTCTA | -0.21 |
| CTAAGCTA | 0.162 |
| CGGGCCCC | -0.12 |
| AAATATCA | 0.179 |
| AAAAAACA | 0.284 |
| CAAGTCCG | -0.109 |
| TAAGCGTA | 0.126 |
| AGATTAGA | -0.0761 |
| AGCCAAAA | 0.0959 |
| CGGCACCG | 0.00123 |
| GACTACCC | -0.127 |
| CTCTATTA | 0.0158 |
| CCACATAG | -0.0996 |
| ATATATTG | 0.088 |
| CATAAGCC | 0.245 |
| ACTATTCG | 0.224 |
| CACTGTAC | -0.0867 |
| AATGATAA | 0.227 |
| TATGTCAA | 0.294 |
| GCCGCGAC | -0.086 |
| GGGACCAC | -0.174 |
